Laboratory results reported in the supplement of paper PMC10849652.
The full data set covers some 7,900 targets. This sample favours those with a hit. About 0.6% of all pairs of compound and target were hits.

Columns and labels:
Assay in all cases: log2 fold change, soluble protein after heating vs DMSO (PISA); higher = thermal stabilisation; K562 cells, 10 uM, 30 min; active = over 0.2 and 3.5 SD of the protein, either way, in both replicates (recomputed)
erlotinib = compound: C#Cc1cccc(Nc2ncnc3cc(OCCOC)c(OCCOC)cc23)c1 [erlotinib]
Summary of the method: (§1)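 K562 cells (2×10^6 cells/mL) were treated with 10 μM compound for 30 min, and aliquots were heated for 3 min over 48°C-58°C. Pooled aliquots were extracted in PBS with 0.5% NP-40 at 4°C, and the supernatant after 21,000xg for 90 min was measured by TMTpro 16plex LC-MS/MS with channel sums equalised. Reported thermal stability, relative to control samples and from duplicates, is a log2 fold change.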

[1] = compound: C/C(=N\NC(=O)C1=CC(=CC=C1)S(=O)(=O)N2CCOCC2)/C3=C(C=CC(=C3)Cl)O
Summary of the method: as §1

[2] = compound: C1=CC(=C(C=C1Cl)C2=NC3=NC=CN=C3C(=N2)NC4=CC=NC=C4)F
Summary of the method: as §1

[3] = compound: C1=CC(=CC=C1C2=NC3=C(N2)C=C(C=C3)C(=O)N)OC4=CC=C(C=C4)Cl
Summary of the method: as §1

[4] = compound: C1=CC2=C(C=CC(=C2)/C=C\3/C(=O)NC(=NCC4=CC=CS4)S3)N=C1
Summary of the method: as §1

[5] = compound: C1=CC2=NC=CN=C2C=C1/C=C/3\C(=O)NC(=O)S3
Summary of the method: as §1

[6] = compound: C1=CC=C(C=C1)C2=NC(=C(N2)C3=CC=NC=C3)C4=CC(=C(C=C4)Cl)O
Summary of the method: as §1

[7] = compound: C1=CC=C2C(=C1)C3=NNC4=CC=CC(=C43)C2=O
Summary of the method: as §1

[8] = compound: C1CCN(C1)C(=O)NC2=CC=CC(=C2)NC3=NC=C(C(=N3)NCCC4=CN=CN4)Br
Summary of the method: as §1

[9] = compound: C1CN(CCC1(CC2=CC=C(C=C2)Cl)N)C3=NC=NC4=C3C=CN4
Summary of the method: as §1

IRAK-1-4 Inhibitor I = compound: C1COCCN1CCN2C3=CC=CC=C3N=C2NC(=O)C4=CC(=CC=C4)[N+](=O)[O-] [IRAK-1-4 Inhibitor I]
Summary of the method: as §1

ibrutinib = compound: C=CC(=O)N1CCC[C@@H](n2nc(-c3ccc(Oc4ccccc4)cc3)c3c(N)ncnc32)C1 [ibrutinib]
Summary of the method: as §1

[10] = compound: CC(=O)c1cnc2ccc(-c3cc(Cl)c(O)c(Cl)c3)nc2c1N[C@H]1CC[C@H](CN(C)C)CC1
Summary of the method: as §1

ralimetinib = compound: CC(C)(C)Cn1c(N)nc2ccc(-c3[nH]c(C(C)(C)C)nc3-c3ccc(F)cc3)nc21 [ralimetinib]
Summary of the method: as §1

[11] = compound: CC(C)(O)CC(=O)NCCn1ccc2ncnc(Nc3ccc(Oc4cccc(C(F)(F)F)c4)c(Cl)c3)c21
Summary of the method: as §1

[12] = compound: CC(C)C1=C2N=C(C=C(N2N=C1)NCC3=CC=CC=C3)NCCCCCCN
Summary of the method: as §1

[13] = compound: CC(C)C[C@@H](C=O)NC(=O)[C@H](CC(C)C)NC(=O)[C@H](CC(C)C)NC(=O)OCc1ccccc1
Summary of the method: as §1

pinometostat = compound: CC(C)N(C[C@H]1O[C@@H](n2cnc3c(N)ncnc32)[C@H](O)[C@@H]1O)[C@H]1C[C@@H](CCc2nc3cc(C(C)(C)C)ccc3[nH]2)C1 [pinometostat]
Summary of the method: as §1

[14] = compound: CC1=C(C(CC(=O)N1)C2=CC=C(C=C2)C(F)(F)F)C(=O)NC3=C(C=C4C(=C3)C=NN4)F
Summary of the method: as §1

[15] = compound: CC1=C(C2=C(C=C1)C(=O)C3=CC=CC=C3N2CCCN)C
Summary of the method: as §1

Measured: log2 fold change

CCZ1 (UniProt P86791)
inactive: erlotinib 0.027 | [1] 0.046 | [2] -0.003 | [3] 0.064 | [4] 0.034 | [5] -0.017 | [6] 0.031 | [7] 0.011 | [8] 0.016 | [9] 0.011 | IRAK-1-4 Inhibitor I 0.063 | ibrutinib -0.001 | [10] -0.039 | ralimetinib -0.051 | [11] -0.05 | [13] 0.025 | pinometostat 0.012 | [14] -0.007 | [15] 0.006
active: [12] -0.287

CIT isoform 4 (UniProt O14578)
inactive: erlotinib -0.015 | [1] 0.045 | [2] -0.044 | [3] 0 | [4] -0.176 | [5] 0.13 | [6] -0.027 | [7] -0.002 | [8] -0.037 | [9] 0.021 | IRAK-1-4 Inhibitor I -0.013 | ibrutinib -0.057 | ralimetinib -0.008 | [11] -0.077 | [12] -0.021 | [13] 0.045 | pinometostat -0.005 | [14] 0.045 | [15] 0.118
active: [10] -0.462

CHST10 (UniProt O43529)
Sequence of UniProt O43529 (O43529 whole entry, looked up): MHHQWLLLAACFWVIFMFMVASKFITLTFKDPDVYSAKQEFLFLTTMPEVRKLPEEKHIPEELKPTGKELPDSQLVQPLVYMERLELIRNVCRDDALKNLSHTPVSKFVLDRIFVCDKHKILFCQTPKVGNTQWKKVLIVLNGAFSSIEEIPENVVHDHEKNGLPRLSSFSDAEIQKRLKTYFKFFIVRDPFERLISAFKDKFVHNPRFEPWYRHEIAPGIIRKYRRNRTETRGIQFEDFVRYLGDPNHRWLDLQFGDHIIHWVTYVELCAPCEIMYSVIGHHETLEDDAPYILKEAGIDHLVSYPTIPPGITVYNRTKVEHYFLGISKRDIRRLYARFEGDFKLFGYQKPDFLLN
active: [12] -0.435
inactive: erlotinib 0.013 | [1] -0.168 | [2] -0.144 | [3] -0.058 | [4] -0.111 | [5] 0.03 | [6] 0.067 | [7] 0.101 | [8] 0.008 | [9] 0.06 | IRAK-1-4 Inhibitor I 0.056 | ibrutinib -0.062 | [10] -0.135 | ralimetinib 0.059 | [11] 0.042 | [13] -0.003 | pinometostat 0.082 | [14] 0.025 | [15] 0.036

CCNB1 (UniProt P14635)
inactive: erlotinib 0.012 | [1] 0.013 | [2] 0.03 | [3] 0.044 | [4] 0.013 | [5] 0.006 | [6] -0.016 | [7] 0.002 | [8] -0.011 | [9] -0.018 | IRAK-1-4 Inhibitor I 0.035 | ibrutinib -0.024 | ralimetinib -0.016 | [11] -0.005 | [12] -0.014 | [13] 0.006 | pinometostat -0.018 | [14] -0.007 | [15] 0.007
active: [10] -0.221

COX6B1 (UniProt P14854)
inactive: erlotinib 0.027 | [1] 0.011 | [2] 0.247 | [3] -0.045 | [4] 0.118 | [5] 0.048 | [6] 0 | [7] -0.037 | [8] -0.003 | [9] -0.019 | IRAK-1-4 Inhibitor I -0.046 | ibrutinib -0.038 | [10] -0.013 | ralimetinib -0.144 | [11] -0.103 | [12] 0.038 | [13] -0.01 | pinometostat 0.017 | [14] 0.045 | [15] 0.103

CEPT1 (UniProt Q9Y6K0)
Sequence of UniProt Q9Y6K0 (Q9Y6K0 whole entry, looked up): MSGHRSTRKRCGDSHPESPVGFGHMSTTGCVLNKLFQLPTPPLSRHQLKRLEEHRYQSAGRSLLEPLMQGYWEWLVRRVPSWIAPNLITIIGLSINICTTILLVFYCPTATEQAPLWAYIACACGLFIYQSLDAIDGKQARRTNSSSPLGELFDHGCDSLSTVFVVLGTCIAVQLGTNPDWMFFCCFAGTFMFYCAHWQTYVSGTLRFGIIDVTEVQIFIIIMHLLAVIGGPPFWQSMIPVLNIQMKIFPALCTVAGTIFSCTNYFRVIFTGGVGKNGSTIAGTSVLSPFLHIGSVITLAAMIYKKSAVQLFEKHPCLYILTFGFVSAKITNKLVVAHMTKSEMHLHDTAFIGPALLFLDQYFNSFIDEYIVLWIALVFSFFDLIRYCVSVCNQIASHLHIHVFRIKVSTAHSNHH
active: [12] -0.466
inactive: erlotinib 0.099 | [1] 0.034 | [2] 0.016 | [3] 0.107 | [4] 0.037 | [5] 0.047 | [6] 0.011 | [7] 0.071 | [8] 0.007 | [9] -0.074 | IRAK-1-4 Inhibitor I 0.035 | ibrutinib -0.014 | [10] 0.072 | ralimetinib -0.026 | [11] 0.073 | [13] -0.118 | pinometostat -0.016 | [14] 0.023 | [15] 0.118

CELF2 isoform 3 (UniProt O95319)
Sequence of UniProt O95319 (O95319 whole entry, looked up): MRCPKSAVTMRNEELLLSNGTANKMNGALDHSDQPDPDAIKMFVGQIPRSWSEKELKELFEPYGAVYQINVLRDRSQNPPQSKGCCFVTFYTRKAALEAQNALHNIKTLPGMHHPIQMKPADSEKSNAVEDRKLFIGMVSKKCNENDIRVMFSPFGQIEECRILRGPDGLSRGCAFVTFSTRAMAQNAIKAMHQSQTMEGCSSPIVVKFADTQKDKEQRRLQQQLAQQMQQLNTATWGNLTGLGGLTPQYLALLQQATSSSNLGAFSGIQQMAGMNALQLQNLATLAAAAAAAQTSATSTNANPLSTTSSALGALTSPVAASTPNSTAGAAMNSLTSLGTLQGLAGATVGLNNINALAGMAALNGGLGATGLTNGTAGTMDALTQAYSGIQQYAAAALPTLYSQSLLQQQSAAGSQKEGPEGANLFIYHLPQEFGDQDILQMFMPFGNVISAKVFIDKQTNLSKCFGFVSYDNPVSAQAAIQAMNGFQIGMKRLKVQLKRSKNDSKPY
active: [15] 0.418
inactive: erlotinib -0.042 | [1] -0.044 | [2] 0 | [3] 0.045 | [4] 0.004 | [5] 0.047 | [6] 0.021 | [7] 0.064 | [8] -0.022 | [9] 0.086 | IRAK-1-4 Inhibitor I 0.009 | ibrutinib -0.022 | [10] 0.009 | ralimetinib 0.055 | [11] -0.003 | [12] -0.015 | [13] 0.249 | pinometostat -0.047 | [14] -0.027

CAMK2G isoform 6 (UniProt Q13555)
Sequence of UniProt Q13555 (Q13555 whole entry, looked up): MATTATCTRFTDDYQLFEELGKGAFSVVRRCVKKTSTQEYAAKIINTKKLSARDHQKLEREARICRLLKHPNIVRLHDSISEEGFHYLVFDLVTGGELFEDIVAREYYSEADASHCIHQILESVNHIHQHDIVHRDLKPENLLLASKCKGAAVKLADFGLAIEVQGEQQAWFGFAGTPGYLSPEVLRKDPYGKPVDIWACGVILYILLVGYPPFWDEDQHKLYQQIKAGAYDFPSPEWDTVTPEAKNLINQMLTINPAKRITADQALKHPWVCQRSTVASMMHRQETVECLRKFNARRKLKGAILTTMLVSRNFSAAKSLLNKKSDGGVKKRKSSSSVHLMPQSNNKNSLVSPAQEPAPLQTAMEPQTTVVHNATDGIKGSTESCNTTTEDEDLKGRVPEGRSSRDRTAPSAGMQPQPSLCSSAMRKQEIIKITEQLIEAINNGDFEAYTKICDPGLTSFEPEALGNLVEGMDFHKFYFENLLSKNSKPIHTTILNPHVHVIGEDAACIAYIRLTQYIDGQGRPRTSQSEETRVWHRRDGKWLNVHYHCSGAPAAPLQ
inactive: erlotinib -0.003 | [1] -0.096 | [2] -0.047 | [3] -0.098 | [4] 0.054 | [5] 0.009 | [6] 0.055 | [7] 0.08 | [8] -0.02 | [9] 0.015 | IRAK-1-4 Inhibitor I -0.008 | ibrutinib 0.004 | [10] 0.181 | ralimetinib 0.118 | [11] 0.039 | [12] -0.016 | [13] 0.038 | pinometostat 0.067 | [14] -0.075 | [15] 0.063

C9orf64 (UniProt Q5T6V5)
Sequence of UniProt Q5T6V5 (Q5T6V5 whole entry, looked up): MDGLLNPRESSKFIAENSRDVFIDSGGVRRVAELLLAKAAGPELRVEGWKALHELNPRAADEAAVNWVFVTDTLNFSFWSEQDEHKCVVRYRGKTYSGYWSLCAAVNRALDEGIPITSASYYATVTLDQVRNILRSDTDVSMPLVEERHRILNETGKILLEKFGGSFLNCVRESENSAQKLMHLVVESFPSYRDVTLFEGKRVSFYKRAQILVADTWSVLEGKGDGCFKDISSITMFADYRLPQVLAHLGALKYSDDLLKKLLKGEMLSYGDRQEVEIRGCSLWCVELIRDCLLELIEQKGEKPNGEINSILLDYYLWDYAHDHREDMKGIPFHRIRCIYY
inactive: erlotinib 0.046 | [1] 0.142 | [2] 0.009 | [3] 0.065 | [4] 0.117 | [5] 0.017 | [6] 0.054 | [7] -0.037 | [8] -0.001 | [9] -0.039 | IRAK-1-4 Inhibitor I -0.041 | ibrutinib -0.03 | [10] -0.019 | ralimetinib -0.018 | [11] -0.181 | [12] -0.288 | [13] 0.012 | pinometostat 0.053 | [14] 0.02 | [15] -0.097

CDK11B (UniProt P21127)
inactive: erlotinib 0.044 | [1] 0.006 | [2] -0.139 | [3] 0.063 | [4] 0.035 | [5] -0.033 | [6] -0.042 | [7] -0.049 | [8] -0.033 | [9] -0.058 | IRAK-1-4 Inhibitor I -0.151 | ibrutinib -0.026 | ralimetinib 0.04 | [11] -0.006 | [12] -0.116 | [13] 0.076 | pinometostat -0.11 | [14] -0.009
active: [10] 2.34 | [15] -0.366

CKB (UniProt P12277)
Sequence of UniProt P12277 (P12277 whole entry, looked up): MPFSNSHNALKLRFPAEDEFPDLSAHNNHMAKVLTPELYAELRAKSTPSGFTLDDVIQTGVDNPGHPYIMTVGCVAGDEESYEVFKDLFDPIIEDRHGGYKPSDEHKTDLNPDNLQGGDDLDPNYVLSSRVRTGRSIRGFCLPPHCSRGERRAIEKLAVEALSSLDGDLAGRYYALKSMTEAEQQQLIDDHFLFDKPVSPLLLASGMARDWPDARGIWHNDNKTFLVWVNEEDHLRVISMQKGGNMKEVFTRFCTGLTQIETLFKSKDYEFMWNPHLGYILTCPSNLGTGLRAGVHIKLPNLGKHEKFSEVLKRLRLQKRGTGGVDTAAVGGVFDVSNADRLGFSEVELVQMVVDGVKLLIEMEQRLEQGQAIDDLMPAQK
inactive: erlotinib 0.011 | [1] 0.045 | [2] 0.052 | [3] 0.035 | [4] 0.018 | [5] -0.038 | [6] 0.01 | [7] 0.065 | [8] 0.022 | [9] 0.027 | IRAK-1-4 Inhibitor I 0.014 | ibrutinib -0.024 | [10] -0.009 | ralimetinib -0.01 | [11] -0.077 | [12] -0.045 | [13] 0.021 | pinometostat -0.02 | [14] -0.014 | [15] 0.059

CDC42BPB (UniProt Q9Y5S2)
Sequence of UniProt Q9Y5S2 (Q9Y5S2 whole entry, looked up): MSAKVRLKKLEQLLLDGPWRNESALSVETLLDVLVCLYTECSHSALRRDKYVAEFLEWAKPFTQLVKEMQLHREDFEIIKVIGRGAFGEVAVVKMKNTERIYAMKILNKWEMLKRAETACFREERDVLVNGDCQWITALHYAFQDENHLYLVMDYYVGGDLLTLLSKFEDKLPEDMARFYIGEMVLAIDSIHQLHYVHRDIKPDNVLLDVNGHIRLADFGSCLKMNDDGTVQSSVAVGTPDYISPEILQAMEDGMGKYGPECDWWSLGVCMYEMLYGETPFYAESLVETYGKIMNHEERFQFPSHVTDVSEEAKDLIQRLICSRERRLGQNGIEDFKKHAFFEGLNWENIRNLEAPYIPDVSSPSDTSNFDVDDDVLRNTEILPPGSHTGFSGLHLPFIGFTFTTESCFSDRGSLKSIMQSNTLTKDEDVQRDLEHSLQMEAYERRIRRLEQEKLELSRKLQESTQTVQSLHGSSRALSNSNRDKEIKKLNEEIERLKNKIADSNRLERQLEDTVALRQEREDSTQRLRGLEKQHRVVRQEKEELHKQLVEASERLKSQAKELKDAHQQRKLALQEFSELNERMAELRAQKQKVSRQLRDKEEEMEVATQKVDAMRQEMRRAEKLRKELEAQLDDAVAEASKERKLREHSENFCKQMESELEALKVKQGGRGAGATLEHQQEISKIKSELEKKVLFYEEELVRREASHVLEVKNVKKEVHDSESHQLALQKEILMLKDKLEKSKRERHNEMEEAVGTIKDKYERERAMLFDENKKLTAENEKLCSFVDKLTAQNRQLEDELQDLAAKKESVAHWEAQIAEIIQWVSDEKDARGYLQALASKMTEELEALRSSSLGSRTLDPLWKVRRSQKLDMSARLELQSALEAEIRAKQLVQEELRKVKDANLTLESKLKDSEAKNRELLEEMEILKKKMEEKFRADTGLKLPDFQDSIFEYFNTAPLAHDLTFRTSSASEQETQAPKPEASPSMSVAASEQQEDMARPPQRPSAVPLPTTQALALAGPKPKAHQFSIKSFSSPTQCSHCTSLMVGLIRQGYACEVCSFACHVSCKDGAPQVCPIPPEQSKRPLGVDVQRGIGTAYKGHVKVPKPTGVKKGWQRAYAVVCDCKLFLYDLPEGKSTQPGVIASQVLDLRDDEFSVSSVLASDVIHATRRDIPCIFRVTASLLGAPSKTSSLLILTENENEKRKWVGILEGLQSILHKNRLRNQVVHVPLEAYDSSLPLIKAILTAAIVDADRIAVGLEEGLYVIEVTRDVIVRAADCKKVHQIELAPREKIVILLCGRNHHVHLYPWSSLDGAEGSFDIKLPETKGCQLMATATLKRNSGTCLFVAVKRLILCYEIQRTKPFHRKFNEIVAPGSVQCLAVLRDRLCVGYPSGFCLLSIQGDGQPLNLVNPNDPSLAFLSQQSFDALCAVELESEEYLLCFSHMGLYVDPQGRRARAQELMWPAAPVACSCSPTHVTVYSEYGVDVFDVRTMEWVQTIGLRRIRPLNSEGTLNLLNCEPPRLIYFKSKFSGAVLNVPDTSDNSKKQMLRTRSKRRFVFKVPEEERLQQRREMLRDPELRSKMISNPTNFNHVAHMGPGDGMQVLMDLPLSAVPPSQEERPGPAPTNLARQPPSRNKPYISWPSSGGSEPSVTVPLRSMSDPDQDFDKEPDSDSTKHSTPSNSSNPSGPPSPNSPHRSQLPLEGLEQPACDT
inactive: erlotinib -0.005 | [1] 0.221 | [2] -0.071 | [3] 0.069 | [4] -0.047 | [5] 0.027 | [6] -0.024 | [7] 0.04 | [8] 0.017 | [9] -0.221 | IRAK-1-4 Inhibitor I -0.022 | ibrutinib -0.167 | ralimetinib 0.124 | [11] 0.023 | [12] -0.063 | [13] -0.009 | pinometostat 0.267 | [14] -0.038 | [15] 0.023
active: [10] -0.637

CHEK1 (UniProt O14757)
Sequence of UniProt O14757 (O14757 whole entry, looked up): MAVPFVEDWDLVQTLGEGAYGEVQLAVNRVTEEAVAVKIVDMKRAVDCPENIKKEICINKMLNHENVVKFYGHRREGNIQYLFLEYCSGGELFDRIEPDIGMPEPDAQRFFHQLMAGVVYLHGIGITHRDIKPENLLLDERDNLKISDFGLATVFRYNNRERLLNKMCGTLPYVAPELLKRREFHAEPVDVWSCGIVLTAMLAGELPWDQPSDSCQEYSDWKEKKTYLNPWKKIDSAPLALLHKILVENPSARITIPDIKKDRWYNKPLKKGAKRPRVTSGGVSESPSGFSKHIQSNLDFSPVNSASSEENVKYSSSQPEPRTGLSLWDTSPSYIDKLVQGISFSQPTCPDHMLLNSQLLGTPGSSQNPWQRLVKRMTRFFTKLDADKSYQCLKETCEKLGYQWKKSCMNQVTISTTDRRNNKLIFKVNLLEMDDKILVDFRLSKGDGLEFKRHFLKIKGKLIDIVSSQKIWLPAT
active: [8] -0.303
inactive: erlotinib 0.03 | [1] 0.047 | [2] 0.029 | [3] 0.012 | [4] 0.246 | [5] 0 | [6] -0.026 | [7] -0.099 | [9] -0.089 | IRAK-1-4 Inhibitor I -0.018 | ibrutinib -0.014 | [10] 0 | ralimetinib -0.076 | [11] -0.055 | [12] 0.003 | [13] 0.056 | pinometostat 0.018 | [14] 0.017 | [15] -0.029

CDK5RAP1 (UniProt Q96SZ6)
active: [1] -0.555
inactive: erlotinib 0.076 | [2] 0.046 | [3] -0.025 | [4] 0.134 | [5] -0.03 | [6] 0.069 | [7] 0.078 | [8] 0.072 | [9] -0.029 | IRAK-1-4 Inhibitor I -0.067 | ibrutinib 0.018 | [10] 0.111 | ralimetinib -0.057 | [11] -0.055 | [12] -0.066 | [13] -0.015 | pinometostat 0.025 | [14] -0.038 | [15] 0.099

CA8 (UniProt P35219)
inactive: erlotinib -0.045 | [1] 0.051 | [2] 0.092 | [3] -0.017 | [4] 0.054 | [5] 0.019 | [6] 0.118 | [7] -0.02 | [8] -0.054 | [9] 0.011 | IRAK-1-4 Inhibitor I 0.027 | ibrutinib 0.004 | [10] -0.091 | ralimetinib 0.033 | [11] -0.036 | [12] -0.056 | [13] 0.011 | pinometostat -0.008 | [14] -0.021 | [15] -0.046

CD151 (UniProt P48509)
Sequence of UniProt P48509 (P48509 whole entry, looked up): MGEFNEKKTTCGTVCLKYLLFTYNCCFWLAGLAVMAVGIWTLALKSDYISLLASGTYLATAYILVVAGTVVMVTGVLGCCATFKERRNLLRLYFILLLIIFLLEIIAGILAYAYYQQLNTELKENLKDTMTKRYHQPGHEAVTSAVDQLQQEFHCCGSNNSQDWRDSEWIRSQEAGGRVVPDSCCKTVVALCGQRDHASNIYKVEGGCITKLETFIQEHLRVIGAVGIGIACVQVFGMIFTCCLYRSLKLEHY
inactive: erlotinib -0.035 | [1] 0.029 | [2] 0.045 | [3] 0.103 | [4] -0.021 | [5] 0.069 | [6] 0.021 | [7] -0.125 | [8] -0.021 | [9] 0.113 | IRAK-1-4 Inhibitor I -0.077 | ibrutinib 0.012 | [10] 0.025 | ralimetinib 0.013 | [11] -0.021 | [12] -0.017 | [13] 0.027 | pinometostat -0.054 | [14] 0.082 | [15] 0.083
